Holding throughout (test): DAPPL (digital affinity profiling via proximity ligation, sequencing); 10 mM Tris-HCl pH 7.5, 50 mM NaCl, 1 mM DTT, 4% glycerol, room temperature, 30 min; GST-TFs on glutathione beads, 16-mer random dsDNA library, 0.1% formaldehyde crosslink after washing; high values mean tight binding
Common to all, as to conditions: protein: recombinant; tags: N-terminal GST; dsDNA, one strand shown

In one test the target is ELF4 (Homo sapiens, UniProt Q99607 1-663). An outline of the steps:
(§1)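 Each value of binding signal is a hexamer's read frequency for a factor divided by the same hexamer's frequency in the tag-only sample. Barcoded, bead-captured GST fusions of human transcription factors made in yeast were pooled with that sample and incubated with 200 nmole of a random double-stranded 16-mer DNA library in Tris/NaCl/DTT/glycerol buffer at room temperature for 30 min. Washing, 0.1% formaldehyde crosslinking, proximity ligation, PCR and Illumina NextSeq500 sequencing followed.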

The target in the next test is T1, ELK4 (Homo sapiens, UniProt P28324-2 1-405).
T1 sequence: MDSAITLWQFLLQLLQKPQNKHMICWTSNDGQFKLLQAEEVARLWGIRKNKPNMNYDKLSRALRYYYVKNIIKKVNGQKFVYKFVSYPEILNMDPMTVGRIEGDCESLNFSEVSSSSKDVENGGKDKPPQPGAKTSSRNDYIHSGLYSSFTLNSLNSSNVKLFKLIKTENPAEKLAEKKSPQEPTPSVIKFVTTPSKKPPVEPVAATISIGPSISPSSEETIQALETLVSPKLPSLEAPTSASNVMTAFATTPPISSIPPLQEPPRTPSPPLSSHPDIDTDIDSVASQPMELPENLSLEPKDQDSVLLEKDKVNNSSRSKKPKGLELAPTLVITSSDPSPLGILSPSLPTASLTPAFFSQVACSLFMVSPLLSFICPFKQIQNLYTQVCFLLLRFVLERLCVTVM
The method in brief:
as §1

The next test addresses T2, ETV2 (Homo sapiens, UniProt O00321 1-342).
T2 sequence: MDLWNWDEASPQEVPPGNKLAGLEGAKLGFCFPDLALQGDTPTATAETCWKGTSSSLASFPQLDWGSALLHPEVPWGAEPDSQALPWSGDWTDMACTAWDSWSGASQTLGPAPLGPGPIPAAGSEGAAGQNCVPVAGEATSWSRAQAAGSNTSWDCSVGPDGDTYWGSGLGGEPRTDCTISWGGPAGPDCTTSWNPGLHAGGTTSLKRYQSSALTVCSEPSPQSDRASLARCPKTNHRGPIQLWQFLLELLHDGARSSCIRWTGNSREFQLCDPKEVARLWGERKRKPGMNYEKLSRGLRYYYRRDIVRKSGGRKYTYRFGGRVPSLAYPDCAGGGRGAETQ
An outline of the steps:
as §1

A further test addresses T3, ELF3 (Homo sapiens, UniProt P78545 1-371).
T3 sequence: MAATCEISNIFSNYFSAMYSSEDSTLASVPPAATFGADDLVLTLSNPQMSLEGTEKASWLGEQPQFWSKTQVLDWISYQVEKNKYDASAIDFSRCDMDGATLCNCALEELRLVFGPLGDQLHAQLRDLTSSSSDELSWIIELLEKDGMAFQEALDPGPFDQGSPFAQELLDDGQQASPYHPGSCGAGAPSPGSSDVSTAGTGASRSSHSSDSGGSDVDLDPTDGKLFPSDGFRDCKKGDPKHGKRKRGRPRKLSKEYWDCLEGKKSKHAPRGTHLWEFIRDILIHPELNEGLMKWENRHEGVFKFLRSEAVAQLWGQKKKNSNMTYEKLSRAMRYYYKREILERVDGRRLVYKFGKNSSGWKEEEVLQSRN
An outline of the steps:
as §1

In the next test the target is CRX (Homo sapiens, UniProt O43186 1-299). The method in brief:
as §1

In the next test the target is ETV1 (Homo sapiens, UniProt P50549 1-477). An outline of the steps: as §1
Sequence of ETV1 (P50549 whole entry): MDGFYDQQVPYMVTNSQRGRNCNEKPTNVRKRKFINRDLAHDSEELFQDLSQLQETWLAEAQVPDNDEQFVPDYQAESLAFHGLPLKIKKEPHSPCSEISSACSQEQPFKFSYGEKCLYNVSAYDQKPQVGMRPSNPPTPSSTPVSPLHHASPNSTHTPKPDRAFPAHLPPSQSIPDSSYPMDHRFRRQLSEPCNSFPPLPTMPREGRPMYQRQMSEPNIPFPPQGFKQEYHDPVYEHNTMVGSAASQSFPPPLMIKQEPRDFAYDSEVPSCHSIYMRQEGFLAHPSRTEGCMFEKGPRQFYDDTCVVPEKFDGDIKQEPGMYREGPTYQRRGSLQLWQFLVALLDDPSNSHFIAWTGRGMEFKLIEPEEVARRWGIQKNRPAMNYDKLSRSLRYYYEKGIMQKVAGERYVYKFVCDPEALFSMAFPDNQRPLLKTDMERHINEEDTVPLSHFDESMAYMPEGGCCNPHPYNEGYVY
For another test, the target named is T4, ERF (Homo sapiens, UniProt P50548 1-548).
T4 sequence: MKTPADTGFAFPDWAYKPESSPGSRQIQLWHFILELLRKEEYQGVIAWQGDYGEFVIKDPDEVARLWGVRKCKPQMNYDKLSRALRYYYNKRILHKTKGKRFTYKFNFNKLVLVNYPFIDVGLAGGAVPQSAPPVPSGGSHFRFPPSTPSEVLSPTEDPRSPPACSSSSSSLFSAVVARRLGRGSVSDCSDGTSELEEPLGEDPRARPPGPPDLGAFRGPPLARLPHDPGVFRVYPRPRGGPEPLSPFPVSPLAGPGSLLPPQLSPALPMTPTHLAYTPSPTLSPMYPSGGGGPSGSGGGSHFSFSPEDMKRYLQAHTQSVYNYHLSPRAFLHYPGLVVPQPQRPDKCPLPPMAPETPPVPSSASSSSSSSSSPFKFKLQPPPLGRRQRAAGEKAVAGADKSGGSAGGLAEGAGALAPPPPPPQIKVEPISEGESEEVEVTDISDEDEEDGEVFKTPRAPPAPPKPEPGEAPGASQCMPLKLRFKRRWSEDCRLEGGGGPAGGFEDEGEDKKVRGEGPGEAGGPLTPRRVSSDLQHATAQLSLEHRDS
The method in brief:
as §1

For another test, the target named is T5, ETV3L (Homo sapiens, UniProt Q6ZN32 1-361).
T5 sequence: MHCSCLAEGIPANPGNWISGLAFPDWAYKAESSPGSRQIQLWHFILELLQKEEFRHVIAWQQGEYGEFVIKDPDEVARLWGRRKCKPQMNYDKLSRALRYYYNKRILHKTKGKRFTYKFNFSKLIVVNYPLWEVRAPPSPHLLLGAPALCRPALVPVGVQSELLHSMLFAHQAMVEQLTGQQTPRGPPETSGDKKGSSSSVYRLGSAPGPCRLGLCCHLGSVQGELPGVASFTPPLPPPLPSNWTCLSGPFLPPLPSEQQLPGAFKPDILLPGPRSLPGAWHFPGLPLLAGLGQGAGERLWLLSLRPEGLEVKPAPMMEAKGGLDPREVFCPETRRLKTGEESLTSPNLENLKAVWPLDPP
An outline of the steps: as §1

The target in another test is T6, ELF5 (Homo sapiens, UniProt Q9UKW6-2 1-255).
T6 sequence: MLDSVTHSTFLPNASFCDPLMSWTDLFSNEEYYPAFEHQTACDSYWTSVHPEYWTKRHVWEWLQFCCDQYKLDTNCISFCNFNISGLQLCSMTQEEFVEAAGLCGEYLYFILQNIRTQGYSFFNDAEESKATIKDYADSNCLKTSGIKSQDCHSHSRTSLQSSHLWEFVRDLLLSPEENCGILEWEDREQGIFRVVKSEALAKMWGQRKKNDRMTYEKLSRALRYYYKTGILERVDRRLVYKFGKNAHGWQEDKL
The method in brief: as §1

The next test addresses T7, ETV3 (Homo sapiens, UniProt P41162-2 1-143).
T7 sequence: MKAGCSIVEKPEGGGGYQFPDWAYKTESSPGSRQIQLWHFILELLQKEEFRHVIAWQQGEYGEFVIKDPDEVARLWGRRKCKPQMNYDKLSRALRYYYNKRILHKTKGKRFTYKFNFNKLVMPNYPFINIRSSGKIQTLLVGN
The method in brief: as §1

For another test, the target named is ETV6 (Homo sapiens, UniProt P41212 1-452). The method in brief: as §1
Sequence of ETV6 (P41212 whole entry): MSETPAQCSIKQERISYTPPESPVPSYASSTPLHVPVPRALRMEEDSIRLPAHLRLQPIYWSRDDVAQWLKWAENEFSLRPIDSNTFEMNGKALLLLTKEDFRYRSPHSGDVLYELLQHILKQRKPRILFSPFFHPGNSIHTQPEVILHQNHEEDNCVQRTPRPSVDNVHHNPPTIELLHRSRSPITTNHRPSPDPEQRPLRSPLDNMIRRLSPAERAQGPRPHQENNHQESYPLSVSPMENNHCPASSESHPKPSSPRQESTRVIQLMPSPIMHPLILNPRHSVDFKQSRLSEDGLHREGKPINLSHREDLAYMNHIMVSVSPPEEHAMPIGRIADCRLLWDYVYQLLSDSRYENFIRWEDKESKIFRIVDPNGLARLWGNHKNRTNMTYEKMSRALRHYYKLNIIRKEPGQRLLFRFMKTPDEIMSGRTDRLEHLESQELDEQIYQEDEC

Sequence of ELF4 (Q99607 whole entry, the tested form may be a part): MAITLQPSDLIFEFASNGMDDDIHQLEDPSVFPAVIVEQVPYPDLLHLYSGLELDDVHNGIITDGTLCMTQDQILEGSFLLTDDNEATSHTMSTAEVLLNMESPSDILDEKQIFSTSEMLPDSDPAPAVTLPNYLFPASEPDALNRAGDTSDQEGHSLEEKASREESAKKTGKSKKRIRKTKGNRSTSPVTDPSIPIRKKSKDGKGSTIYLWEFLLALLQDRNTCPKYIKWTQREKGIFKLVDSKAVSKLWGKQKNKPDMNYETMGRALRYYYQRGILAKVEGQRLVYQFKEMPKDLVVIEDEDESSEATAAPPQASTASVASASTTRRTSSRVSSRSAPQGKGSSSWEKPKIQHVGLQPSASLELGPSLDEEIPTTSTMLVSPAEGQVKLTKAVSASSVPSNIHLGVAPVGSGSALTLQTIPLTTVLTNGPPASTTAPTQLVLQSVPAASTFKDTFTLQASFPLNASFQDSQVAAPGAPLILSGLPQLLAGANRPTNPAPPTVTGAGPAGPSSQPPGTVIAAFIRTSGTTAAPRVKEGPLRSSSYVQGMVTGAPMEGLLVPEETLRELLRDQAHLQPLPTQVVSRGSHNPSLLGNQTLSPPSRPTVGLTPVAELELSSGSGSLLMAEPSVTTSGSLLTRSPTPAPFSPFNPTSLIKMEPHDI
Sequence of CRX (O43186 whole entry): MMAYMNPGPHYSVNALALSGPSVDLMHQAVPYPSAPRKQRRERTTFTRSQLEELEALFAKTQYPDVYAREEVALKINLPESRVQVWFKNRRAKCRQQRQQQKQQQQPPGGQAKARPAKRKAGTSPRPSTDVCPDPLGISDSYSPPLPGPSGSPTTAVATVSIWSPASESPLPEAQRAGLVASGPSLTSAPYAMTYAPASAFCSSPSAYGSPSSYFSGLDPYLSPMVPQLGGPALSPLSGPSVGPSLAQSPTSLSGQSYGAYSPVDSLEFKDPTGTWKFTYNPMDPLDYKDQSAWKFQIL

Regarding ATGGGG, the binding signal was 1.02 fold enrichment (6-mer frequency, TF over GST control) in the test with ELF4; 1.03 fold enrichment (6-mer frequency, TF over GST control) with ELK4; 1.16 fold enrichment (6-mer frequency, TF over GST control) in the test with ETV2; 1.06 fold enrichment (6-mer frequency, TF over GST control) in the test with ELF3; 1.03 fold enrichment (6-mer frequency, TF over GST control) with CRX; 1.15 fold enrichment (6-mer frequency, TF over GST control) with ETV1. For the same sequence, the binding signal with ERF was 1.08 fold enrichment (6-mer frequency, TF over GST control); with ETV3L, 1.16 fold enrichment (6-mer frequency, TF over GST control); in the test with ELF5, 1.1 fold enrichment (6-mer frequency, TF over GST control); with ETV3 it was 1.13 fold enrichment (6-mer frequency, TF over GST control); with ETV6, 1.18 fold enrichment (6-mer frequency, TF over GST control).

The values are drawn from publication PMC7862700, “An all-to-all approach to the identification of sequence-specific readers for epigenetic DNA modifications on cytosine”.
